High-throughput results (PubChem BioAssay)
An excerpt weighted towards active compounds, which were near 2.4% of everything screened.
Rango-impB inh – qHTS Assay for Inhibitors of Rango (Ran-regulated importin-beta cargo) - Importin beta complex formation | Rango CFP/YFP FRET sensor + importin beta, 45 min | 340,000 compounds, 0.031% hits | Importin subunit beta-1 (Homo sapiens), Q14974 | Potency, µM (series often up to 92.2 µM), without a hit: at the highest dose inhibition of complex formation;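 note: 0% = DMSO wells and 100% = buffer wells lacking importin beta; nearly all actives have a fitted effect of over 15% in size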
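FRET biosensor (snurportin 1 IBB flanked by EYFP and cerulean), 50 nM, with compound 5 min, then 0.125 microM importin beta in PBS, 1 mM DTT, 0.02% Tween-20, 0.1% BSA. CFP/YFP ratio read after 45 min at room temperature; pre-read flags interference.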
12-LOX inh – Primary qHTS assay for inhibitors of human arachidonate 12S-lipoxygenase (ALOX12): Round 2; Potency, µM (top dose mostly 108 µM), for inactives: at the top dose activity change, negative = inhibition, hits mostly inhibitors; 580,000 compounds, 1.1% hits; purified 12hLO, xylenol orange hydroperoxide absorbance; AID 1671190, 2021; Polyunsaturated fatty acid lipoxygenase ALOX12 (Homo sapiens), P18054; active = well fitted curve in the direction sought with a large enough effect; inconclusive = small, poorly fitted or top-dose-only effect, or another doubt; inactive = no such curve, though single readings can be large; an effect the other way counts as inactive or inconclusive; note: % is set by controls: 0 for no effect and ±100 for the full control effect
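Purified human 12hLO at 150 nM in 25 mM Hepes, 0.01% Triton X-100, pH 7.0, preincubated 15 min at room temperature with compound. Reaction started with 40 uM arachidonic acid, 30 min at room temperature. Hydroperoxide measured by Fe-xylenol orange, 573/405 nm absorbance ratio.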
TDP1 inh – qHTS Assay for Inhibitors of Tyrosyl-DNA Phosphodiesterase (TDP1) | recombinant TDP1, AlphaScreen DNA substrate cleavage | Potency, µM (titrated, usually from 130 µM), inactives show at the top dose activity change, negative = inhibition, most hits filed as inhibitors | 350,000 compounds, 0.28% hits | AID 485290, 2010; active = well fitted curve in the direction sought with a large enough effect; inconclusive = small, poorly fitted or top-dose-only effect, or another doubt; inactive = no such curve, though single readings can be large; an effect the other way counts as inactive or inconclusive; note: % is set by controls: 0 for no effect and ±100 for the full control effect; nearly all actives have a fitted effect of over 40% in size
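Here, a 5' biotin and 3' phosphotyrosine-FITC DNA oligonucleotide reports Tdp1 activity: intact substrate bridges AlphaScreen beads, while cleavage leaves a 3' phosphate and drops signal. All incubations at room temperature.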
TSG101-PTAP inh – qHTS Assay for Iinhibitors of HIV-1 Budding by Blocking the Interaction of PTAP/TSG101; 340,000 tested, under 10 active; Potency, µM (top dose mostly 115 µM), for inactives: at the top dose activity change, negative = inhibition, hits mostly inhibitors; Fluorescence polarization, FITC-PTAP peptide / Tsg101 binding; active = well fitted inhibition curve with a large enough effect in the main read-out, with a control signal flat, not every such curve was filed as active; inconclusive = small, poorly fitted or top-dose-only effect, or effect the other way, or a change in a side signal; inactive = no such curve, though single readings can be large or run the other way; note: % of control where 0% means no effect
Target sequence (Q99816 whole entry, looked up): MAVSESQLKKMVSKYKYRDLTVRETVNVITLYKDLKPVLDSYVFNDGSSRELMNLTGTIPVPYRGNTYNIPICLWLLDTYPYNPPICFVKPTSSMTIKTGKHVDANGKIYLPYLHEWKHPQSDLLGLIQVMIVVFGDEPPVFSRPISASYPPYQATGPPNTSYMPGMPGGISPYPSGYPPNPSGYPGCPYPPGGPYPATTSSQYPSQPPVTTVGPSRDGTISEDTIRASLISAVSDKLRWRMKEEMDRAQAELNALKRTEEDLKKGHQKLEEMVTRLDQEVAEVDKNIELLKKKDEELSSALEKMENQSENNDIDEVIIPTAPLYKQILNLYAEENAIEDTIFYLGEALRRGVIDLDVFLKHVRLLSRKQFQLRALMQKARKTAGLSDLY
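Tsg101 binding domain (10 uM final) was mixed with compound and a FITC-labeled PTAP peptide (50 nM final) in HEPES pH 7.5 buffer with NaCl, Tween 20, EDTA and TCEP; fluorescence polarization was read after 20 min at r.t.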
ClpP mod – qHTS Assay for Activators of ClpP; ATP-dependent Clp protease proteolytic subunit (Bacillus subtilis (strain 168)), P80244; AID 651965, 2013; Potency, µM (doses to about 57.5 µM), without a hit: at the highest dose activity change, negative = active; 340,000 compounds, 1.9% hits; purified B. subtilis ClpP, FRET peptide cleavage, 20 min; active = well fitted falling curve with a large enough effect; inconclusive = small, poorly fitted or top-dose-only effect; inactive = no such curve, though single readings can be large or run the other way; note: the source files actives as falling curves though it sought activators and does not explain the sign; nearly all actives have a fitted effect of over 65% in size
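Purified B. subtilis ClpP, 10 microg/mL final in Tris/HCl pH8 with KCl, BSA, glycerol and Tween-20, cleaved an Abz/nitrotyrosine-quenched decapeptide. Fluorescence (ex 320, em 430) was read at 0 and 20 min at room temperature. Delta was normalized to 5.8 microM ADEP and DMSO/no-enzyme controls.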
Rango release inh – qHTS Assay for Inhibitors of RanGTP induced Rango (Ran-regulated importin-beta cargo) - Importin beta complex dissociation; 340,000 compounds, 0.071% hits; Snurportin-1 (Homo sapiens) + GTP-binding nuclear protein Ran (Homo sapiens) + Importin …; Biochemical FRET Rango-importin beta, RanGTP-induced dissociation; AID 540253, 2011; Potency, µM (highest dose often 46.1 µM), for inactives: at the top dose activity change, negative = inhibition; note: % of control where 0% means no effect; nearly all actives have a fitted effect of over 45% in size
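Rango FRET biosensor (snurportin-1 IBB flanked by N-terminal EYFP and C-terminal CFP10) at 0.1 uM, with 0.25 uM importin beta in PBS, 1mM DTT, 0.02% Tween-20, 0.1% BSA. 0.6 uM Ran, 2mM GTP and 0.2 uM RCC1 were then added for 45 min at room temperature. Inhibition read as loss of FRET rise.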
Starred values were filed as active, the others as inactive; ? = inconclusive; nt = not tested or not shown; ! = a repeat was not active. Unless noted, calls come from the whole dose curve. Potency is the fitted concentration of half-maximal effect.

SMILES	Rango-impB inh	12-LOX inh	TDP1 inh	TSG101-PTAP inh	ClpP mod	Rango release inh
COc1cc(Nc2nc(SCc3ccccc3F)nc3ccccc23)cc(OC)c1	nt	-18%	1%	nt	?	nt
CNC(=S)Nc1ccc(C)c(NC(=S)NC)c1	-1%	-10%	4%	-4%	nt	-10%
Cc1cccc(NC(=O)CN2C(=O)S/C(=C\c3cccn3-c3cccc(C(=O)O)c3)C2=O)c1	?	?	nt	1%	nt	?
N#Cc1c(-c2cccs2)cc(-c2ccccn2)nc1N	-2%	10%	3%	-4%	13µM*	-6%
S=c1nccc(-c2ccccc2)[nH]1	nt	13µM*	nt	nt	nt	nt
Cc1nc2c(C(=O)NCc3ccccc3Cl)cnn2c(C)c1Cc1c(F)cccc1Cl	nt	-18%	9%	nt	-27%	nt
CC1(C)Cc2c(C#N)c(N3CCOCC3)nc(-c3ccccc3)c2CO1	0%	?	-2%	0%	35µM*	-27%
N#Cc1sc2nc(N3CCCCC3)c3c(c2c1N)CCCC3	-1%	-42%	7%	-1%	28µM*	-1%
O=C(Nc1ccc(Cl)cc1)Nc1nnc(CSCc2ccccc2)s1	0%	17%	-3%	1%	18µM*	-8%
CCNc1oc(/C=C/c2cccc(OC)c2)nc1C#N	nt	45µM*	nt	nt	nt	nt
CC(OC(=O)c1cc(-c2ccco2)nc2ccccc12)C(=O)NC(=O)NC1CCCCC1 (stereo not drawn)	nt	7.9µM*	nt	nt	nt	nt
COc1ccc(CNc2nc(-c3ccc(OC)c(OC)c3)cc(C(F)(F)F)n2)cc1	nt	0%	-3%	nt	4%	nt
Cc1ccc(/C(=N\O)c2oc3ccc4c(C)cc(=O)oc4c3c2C)cc1	nt	-5%	nt	nt	nt	nt
Cc1ccccc1-c1coc2cc(O)ccc2c1=O	3%	1%	3%	-3%	28µM*	-17%
